Screens from PubChem BioAssay.
ROMK mod: ROMK potassium channel modulators, primary screen, cell-based, thallium flux, MLSMR library | ATP-sensitive inward rectifier potassium channel 1 (Homo sapiens), P48048 | Tet-inducible ROMK, thallium flux fluorescence; actives lie on both sides | B-score at 10 µM | 130,000 compounds, 2% hits;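 active means signal ratio slope over the read window, or its plate-corrected B-score, at least 3 SD from the plate mean, either direction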;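 further: B-score of the F/F0 ratio slope over 7 to 12 s after thallium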
Target sequence (P48048 whole entry, looked up): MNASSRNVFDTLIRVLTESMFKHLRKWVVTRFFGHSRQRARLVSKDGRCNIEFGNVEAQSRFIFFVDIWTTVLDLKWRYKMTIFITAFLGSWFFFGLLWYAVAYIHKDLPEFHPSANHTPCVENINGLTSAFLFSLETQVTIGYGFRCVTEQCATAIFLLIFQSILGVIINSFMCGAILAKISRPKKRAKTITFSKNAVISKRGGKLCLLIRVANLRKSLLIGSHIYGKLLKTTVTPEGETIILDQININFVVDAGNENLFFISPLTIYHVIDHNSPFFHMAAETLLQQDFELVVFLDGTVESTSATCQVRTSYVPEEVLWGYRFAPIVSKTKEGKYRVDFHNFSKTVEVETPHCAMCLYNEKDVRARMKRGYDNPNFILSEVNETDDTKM
WT yeast gro inh: growth inhibition of WT strain, primary screen, mitochondrial fusion inhibitor project, WT and mutant strains, chemical genetic. mitochondrial fusion phenotypic screen. inhibition, % at 10 µM. 190,000 compounds, 2.1% hits; in the data active means inhibition above about 58%; tested in S. cerevisiae
Lmaj promast: Leishmania major promastigote growth inhibition, primary screen; Leishmania major promastigotes, resazurin fluorescence viability; inhibition, % at 10 µM; 200,000 compounds, 9% hits; AID 1063, 2008; in the data active means inhibition above about 50%;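 further: promastigotes grown with compound for 44 hours at 28 °C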
Cl transport mod: KCC2 cotransporter modulators, thallium flux, primary screen, cell-based, HEK293 KCC2, FluoZin-2 fluorescence, MLSMR; B-score of Tl+ flux slope (higher = more flux/activation; lower = inhibition) at 10 µM; Solute carrier family 12 member 5 (Homo sapiens), Q9H2X9; AID 1456, 2008; 190,000 compounds, 2.2% hits; KCC2 cells, thallium flux FluoZin-2 fluorescence;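 active means thallium flux slope and its plate-corrected score both differing from the plate sample mean at a set confidence after two filtering rounds, in either direction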;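 further: slope of fluorescence scaled to starting intensity during 10 to 20 s after thallium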
Calpain2 inh: inhibitors of pig calpain II, primary screen, biochemical, fluorogenic peptide substrate, 1536-well | 220,000 compounds, 0.37% hits | purified calpain II, 30 min | AID 1236, 2008 | inhibition, % at 16 µM;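 active means inhibition above about 50%, limit read from the data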
ROMK hit retest: ROMK channel modulator hit retest, confirmation, cell-based, thallium flux, duplicate, resupplied hits. shares compounds with ROMK mod. fluorescence ratio; active compounds read low. normalized thallium flux (F/F0 slope) at 10 µM. 3,000 compounds, 54% hits. AID 1917, 2009;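 active means Flux at 10 µM at least 3 SD below or above vehicle control mean in one or both replicates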
* = called active by the depositor; u = inconclusive; x = not tested or not shown. Only some compounds are listed: those with a hit (about 12% of all), similar ones and a draw of the others.

SMILES | ROMK mod | WT yeast gro inh | Lmaj promast | Cl transport mod | Calpain2 inh | ROMK hit retest
Cc1cc(Cl)ccc1OCC(=O)N1CC(C)CC(C)C1 (centres undefined) | -2 | -5 | 3 | -0.025 | 12 | x
CC(C)CC1(C)NC(=O)N(CCN2C(=O)c3ccccc3C2=O)C1=O (centres undefined) | x | 1 | -9 | -0.16 | 19 | x
COc1ccccc1NC(=O)c1sc2nc(Cc3ccccc3)cc(C(F)(F)F)c2c1N | -5.5* | -4 | 6 | 0.27 | -125 | 0.048*
CCOC(=O)CCS(=O)(=O)c1nc(-c2ccccc2)cc(C(F)(F)F)n1 | -4.4* | 33 | 8 | 0.036 | -30 | 0.055*
CC(C)Cn1c(N)c(C(=O)COC(=O)c2cc(C(F)(F)F)nc3ccccc23)c(=O)n(C)c1=O | 0.63 | 56 | 17 | 0.39 | -3 | x
COc1ccc2[nH]cc(S(=O)(=O)c3ccc(C(C)C)cc3)c(=O)c2c1 | -0.26 | -3 | -7 | 0.39 | -6 | x
Cc1ccccc1NC(=S)N(CCCN1CCC(C)CC1)Cc1ccco1 | -2.5* | 3 | 13 | 0.42 | -6 | 0.066*
CCCCOc1ccc(S(=O)(=O)NCc2csc(C)n2)cc1 | -2.3* | 1 | 1 | -0.29 | 19 | 0.067*
Cc1cc(C)n(-c2nc3ccccc3nc2N2CCC(C)CC2)n1 | x | -5 | 4 | -1.7 | 28 | x
C=CCNC(=O)/C(C#N)=C/c1ccc(SC)cc1 | -4.5* | -13 | 17 | 0.36 | -29 | 0.053*
Cc1cccc(CSc2nnc(CCNC(=O)OC(C)(C)C)o2)c1 | x | x | x | -0.6 | -1 | x
COc1cc(C)ccc1S(=O)(=O)N1CCN(C23CC4CC(CC(C4)C2)C3)CC1 | -2.9* | 4 | 22 | x | -9 | 0.062*
Nc1ccc(OCCCc2c(N)nc(N)nc2N)cc1 | x | x | x | 0.63 | -24 | x
C=CCNC(=S)NNC(=O)c1ccc(OCCCC)cc1 | -1.1 | 2 | 0 | 0.037 | -7 | x
CCOc1ccc(OCC(=O)c2c(O)c3ccccc3oc2=O)cc1 | 1.1 | 11 | -8 | x | -6 | x
Cn1c(=O)c(=O)n(C)c2cc(S(=O)(=O)N3CCCC3C(=O)NCc3cccs3)ccc21 (centres undefined) | x | x | x | 0.029 | -26 | x
N=c1sccn1CC(=O)N1N=C(c2ccc(Cl)cc2)CC1c1ccco1 (centres undefined) | -3.2* | -4 | 63* | -0.45 | 5 | 0.064*
Cc1cccc(N2CCN(C(=O)CC(NC(=O)c3ccccc3Cl)c3ccccc3)CC2)c1C (centres undefined) | -4.7* | 44 | 95* | -1.4 | -57 | 0.054*
COc1cc(/C=N/Nc2nc(Nc3ccccc3)nc(N3CCCCC3)n2)ccc1OCC(=O)O | 0.52 | 1 | -11 | 0.5 | -63 | x
Cc1nn(-c2ccc(F)cc2)c(C)c1CN1CCN(Cc2ccccc2)C(CCO)C1 (centres undefined) | 0.22 | 10 | 13 | -0.45 | 17 | x
Cc1cccc(NC(=S)N(Cc2ccc(Br)cc2)Cc2ccc(C(=O)O)cc2)c1 | -0.38 | 0 | 5 | -1.5 | -56 | x
Cc1ccc(C(=O)O)cc1N=Cc1cc(Br)cc(Br)c1O | 5.1* | -4 | 18 | 0.019 | -26 | 0.11*
Cc1ccc2nc(=O)c(NNc3ccccc3)cnc2c1 | 6.6* | 17 | -2 | 0.14 | 34 | 0.11*
COc1ccc(OC)c(S(=O)(=O)Nc2ccc(F)cc2)c1 | 1.7 | -4 | 4 | x | 1 | x
Cc1cccn2c(=O)c3cc(C(=O)NC4CCCC4)c(=N)n(C4CCCC4)c3nc12 | -2.6* | x | 42 | -1.7 | -480 | u
CCN(CC)S(=O)(=O)c1ccc(N2CCOCC2)c(NC(=O)Cc2ccc(Cl)cc2)c1 | x | 14 | 50* | 0.0071 | 20 | 0.07
COc1ccc(C(=O)NC(C(=O)NCc2ccccc2OC)C(C)C)cc1 (centres undefined) | -0.57 | 6 | 8 | -1.2 | 10 | x
CN(Cc1ccccc1)C(=O)c1ccccc1Br | -2.8* | -6 | -9 | x | -2 | 0.066*
